From ChEMBL document CHEMBL1157539, “Thousands of chemical starting points for antimalarial lead identification” (Nature, 2010)
“And” between values parts separate entries of the source, which are not always exact repeats. Equal entries are not always repeated.

Experiments:
Assay type in all cases: functional
[1] = tested on: Plasmodium falciparum; experiment: GSK_TCMDC: Inhibition of Plasmodium falciparum 3D7 in whole red blood cells, using parasite LDH activity as an index of growth. Test compounds present at 2uM
[2] = tested on: Plasmodium falciparum; experiment: GSK_TCMDC: Inhibition of Plasmodium falciparum Dd2 in whole red blood cells, using parasite LDH activity as an index of growth. Test compounds present at 2uM
[3] = tested on: HepG2; experiment: GSK_TCMDC: Percent inhibition of human HepG2 cell line. Test compounds present at 10uM.

| SMILES | Inhibition [1] | Inhibition [2] | Inhibition [3] |
| --- | --- | --- | --- |
| CCN(CC)CCCN(C(=O)Nc1c(Cl)cncc1Cl)c1nc(-c2ccc(F)cc2)cs1 | 100% | 93% | 37% |
| COc1ccc2nccc([C@@H](O)CN3CCC(NCc4nc5c(cc4Cl)SCC(=O)N5)C(F)C3)c2c1.Cl (stereo not given in full) | 94% and 99% | 94% and 100% | 20% and 10% |
| CCNc1cc(C(=O)N[C@@H](Cc2ccc(Cl)cc2)[C@H](O)CNC2CCCCC2)cc(N2CCCCS2(=O)=O)c1.Cl | 98% | 99% | 6% |
| O=C(NCCCN(Cc1ccc(F)cc1)c1ccccn1)C(c1cc2ccccc2o1)N1CCN(C(c2ccccc2)c2ccccc2)CC1 (stereo not given) | 97% | 53% | 14% |
| CCCNCc1ccc(-c2ccc(CN(CCOC)C(=O)c3cnc(C)cn3)cc2)nc1.O=C(O)C(F)(F)F | 81% | 14% | 0% |
| CN(C)c1ccc(-c2nnc(Sc3ccc(C#N)c([N+](=O)[O-])c3)n2Cc2ccco2)cc1 | 95% | 79% | 3% |
| COc1cccc(C2=CC(c3ccccc3)n3ncc(C(=O)Nc4ccc(Cl)cc4)c3N2)c1 (stereo not given) | 88% | 28% | 7% |
| CN(C)CCNC(=O)c1ccc(-c2cnc3ccc(NCc4ccc(Cl)c(Cl)c4)nn23)cc1 | 98% | 98% | 60% |
| CCCNCCc1ccc(NS(=O)(=O)c2cccc(-c3ccc(Cl)cc3)c2)cc1.Cl | 100% | 36% | 36% |
| COc1cc(Nc2nccc(Nc3ccc4c(C)n[nH]c4c3)n2)cc2ccccc12.Cl | 100% | 82% | 13% |
| COc1ccc(CNCc2ccc(-c3ccc(-c4nc5cccc(C)c5[nH]4)s3)cc2)cc1.O=C(O)C(F)(F)F | 100% | 89% | 54% |
| O=C(Nc1ccc(Cl)c(Cl)c1)Nc1cc(C(F)(F)F)ccc1Cl | 100% | 85% | 0% |
| Cc1cc(N[C@@H](Cc2ccccc2)C(=O)NCCc2ccccc2)nc(NCCc2ccc(F)cc2)n1.O=C(O)C(F)(F)F | 99% | 89% | 9% |
| OC(CNc1ccnc(Nc2cccc(Cl)c2)n1)c1ccc(C(F)(F)F)cc1 (stereo not given) | 100% | 61% | 13% |
| COc1ccc(Nc2nccc(-c3c(-c4cccc(NC(=O)c5c(F)cccc5F)c4)nn4ccccc34)n2)cc1Cl | 95% | 71% | 61% |
| NC(=O)c1cnc2cc(-c3ccncc3)cc(Nc3ccc(NC(=O)C4CCCCC4)cc3)c2c1 | 98% | 99% | 58% |
| COc1ccccc1N1CCN(c2cccc3c2nc(-c2cncc(C#N)c2)n3CCNCc2ccccc2)CC1.O=C(O)C(F)(F)F | 100% | 81% | 0% |
| CC1N=C(N)N=C(N)N1OCc1cccc2ccccc12 (stereo not given) | 93% | 4% | 66% |
| COc1ccc(C2N=C(N)N=C(N)N2c2ccc(Cl)cc2)cc1OC.Cl (stereo not given) | 85% | 4% | 4% |
| Cc1cc(N[C@@H](Cc2ccccc2)C(=O)NCc2cccs2)nc(NCC2CCCCC2)n1.O=C(O)C(F)(F)F | 100% | 92% | 0% |

| SMILES | Inhibition [1] | Inhibition [2] | Inhibition [3] |
| --- | --- | --- | --- |
| CCc1nc(N)nc(N)c1CCCOc1ccccc1Cl.Cl | 92% | 13% | 61% |
| CN1CC(c2ccccc2)c2cc(O)c(CN3CCCCC3)cc2CC1Cc1ccccc1.Cl (stereo not given) | 99% | 99% | 0% |
| CCOc1cccc(C2c3c(oc4ccccc4c3=O)C(=O)N2CCN(CC)CC)c1 (stereo not given) | 100% | 66% | 5% |
| Cl.N#Cc1ccc2c(c1)CCN(CCC1CCC(NC(=O)c3cc4ccc(Br)cc4[nH]3)CC1)C2 (stereo not given) | 100% | 17% | 12% |
| CCn1c(-c2nonc2N)nc2c(-c3cccc(NC(=O)Nc4ccc5c(c4)CCC5)c3)ncc(OCCCN)c21.O=C(O)C(F)(F)F | 99% | 94% | 26% |
| COc1ccc2nccc([C@@H](O)CN3CCC(NC(=O)/C=C/c4ccc(Cl)c(C(F)(F)F)c4)CC3)c2c1 | 100% | 89% | 11% |
| COc1ccc(C=NN=c2cc(C)[nH]c3ccccc23)cc1OC | 91% | 8% | 19% |
| O=C(NC1CC1)c1cnc(N2CCC(Oc3ccc(Cl)cc3)CC2)c(Cl)c1 | 86% | 75% | 12% |
| CC(C)(C)CN1C(=O)C(c2ccccc2)(c2ccccc2)N=C1N.O=CO | 98% | 94% | 32% |
| CCNc1cc(C(=O)N[C@@H](Cc2ccccc2)[C@H](O)CNC23CCC(CC2)C3)cc(N2CCCCS2(=O)=O)c1.Cl | 97% | 99% | 22% |
| C=Cc1ccccc1C1(O)CCN(CCCCNC(=O)c2ccc(-c3ccc(C#N)cc3)cc2)CC1 | 88% | 64% | 27% |
| CCN(CC)Cc1cc(Nc2c3ccc(Cl)cc3nc3cccc(OC)c23)ccc1O.Cl | 100% | 98% | 8% |
| C=CCOC(=O)N1CCC(CNCc2cccc(-c3cccc(-c4nc5cc(F)ccc5[nH]4)c3)c2)C1.O=C(O)C(F)(F)F (stereo not given) | 100% | 49% | 20% |
| CCN(CC)CCNc1nccc(N(C)c2ccc(NC(=O)Nc3cc(C(F)(F)F)ccc3F)cc2)n1.O=C(O)C(F)(F)F | 97% | 25% | 74% |
| COc1ccc(CNC2CCN(C)CC2)cc1-c1ccc(S(=O)(=O)NCC2CCCO2)s1.O=C(O)C(F)(F)F (stereo not given) | 95% | 18% | 18% |
| CN1CCN(CCCN(Cc2csc(-c3ccc(CNCc4ccccc4)cc3)n2)S(=O)(=O)c2cccc3cccnc23)CC1.O=C(O)C(F)(F)F | 89% | 32% | 5% |
| Br.Fc1ccc(C2N=C(SCCSC3=NC(c4ccc(F)cc4)C(c4ccc(F)cc4)N3)NC2c2ccc(F)cc2)cc1 (stereo not given) | 99% | 69% | 18% |
| N#Cc1ccc(N/C(=N\c2cccc(Cl)c2Cl)NCc2ccc(Cl)cc2Cl)c(O)c1 | 97% | 75% | 3% |
| CC(C)N(Cc1ccccc1)C(=O)CN1C(=O)COc2ccc(S(=O)(=O)N3CCCCCC3)cc21 | 99% | 99% | 0% |
| Cc1nn(-c2ccc(Cl)cc2)c2[nH]c(CN3CCN(c4cccc(Cl)c4)CC3)cc(=O)c12 | 98% | 98% | 0% |

| SMILES | Inhibition [1] | Inhibition [2] | Inhibition [3] |
| --- | --- | --- | --- |
| O=C(/C=C/c1ccccc1Cl)Nc1ccc(Br)c(OCCN2CCCCC2)c1.O=C(O)C(=O)O | 99% | 25% | 11% |
| COC(=O)c1ccc(NC(=O)Nc2ccc(Cn3ncc(N4CCCNCC4)c(Cl)c3=O)cc2)cc1.O=C(O)C(F)(F)F | 83% | 43% | 0% |
| O=C(/C=C/c1ccc(Cl)c(Cl)c1)NCCCCCN1CCC(NC(=O)Nc2cccc(Cl)c2)CC1 | 100% | 13% | 52% |
| Cc1ccc(NC(=O)c2ccc(CN3CCCN(CCC(C)C)CC3)cc2)cc1C.O=C(O)C(F)(F)F | 92% | 17% | 25% |
| Cl.Clc1ccc(OCCC2CCN(CCCCCCN3CCCCC3)CC2)cc1Cl | 97% | 36% | 86% |
| CC1CCCCN1S(=O)(=O)c1ccc(NC(=O)c2cc(-c3ccccc3O)n[nH]2)cc1 (stereo not given) | 90% | 96% | 26% |
| O=C(Nc1cccc(-c2cccc(-c3nc4cc(F)ccc4[nH]3)c2)c1)c1ccoc1 | 98% | 35% | 36% |
| Cl.c1ccc2c(NCCCCCCCCNc3ccnc4ccccc34)ccnc2c1 | 100% | 35% | 57% |
| Clc1ccc(-c2cnc3ccc(NCc4ccncc4)nn23)cc1 | 98% | 98% | 25% |
| COc1ccc2nccc([C@@H](O)CN3CCC(NC(=O)/C=C/c4cccc(C)c4)CC3)c2c1 | 84% | 28% | 16% |
| COc1ccc(-c2nc(NC(=O)CSc3ccc([N+](=O)[O-])cc3)sc2C)cc1 | 100% | 100% | 0% |
| COc1ccc2ncc(F)c(CCN3C4CCC3CC(NCc3ccc5c(c3)OCCO5)C4)c2n1.Cl (stereo not given) | 100% | 35% | 27% |
| COc1ccc(NC(=O)/C=C/c2ccccc2Cl)cc1OCCN1CCC(N2CCCC2)CC1.O=C(O)C(=O)O | 100% | 23% | 22% |
| CN(C)c1cccc(-c2cnc3ccc(NCc4cccc(Cl)c4)nn23)c1 | 99% | 98% | 11% |
| CCCCCCOc1ccc(C(=O)N(Cc2ccccc2)c2c(-c3ccccc3)nc3cc(C)ccn23)cc1 | 95% | 96% | 0% |
| O=c1cc(NCCCNCc2cccc(SC(F)(F)F)c2)[nH]c2ccccc12 | 100% | 94% | 0% |
| Cl.O=c1cc(NCCCNCc2ccc(Cl)c(Cl)c2)[nH]c2cc(Cl)ccc12 | 95% | 51% | 1% |
| O=C(Nc1cccc(CN2CCN(C(=O)c3cccs3)CC2)c1)c1cccs1.O=C(O)C(F)(F)F | 95% | 91% | 0% |
| CCN(CC)C(=O)C1CCCN(C(=O)Nc2cc(C(F)(F)F)cc(C(F)(F)F)c2)C1 (stereo not given) | 86% | 98% | 0% |
| Fc1cccc(COc2ccc(Nc3ncnc4sc(C#C[C@H]5CC[C@H](CNCC(F)(F)F)N5)cc34)cc2Cl)c1 | 100% | 51% | 10% |
